Screening data from PubChem BioAssay.
PostGolgi ctrl = yeast control strain growth, post-Golgi counter-screen; efflux-deficient yeast background strain, growth absorbance A615, 16 h; AID 738; 5% of 98,000 active; inhibition, % at 10 µM
CYP2C19 inhib = human CYP2C19 inhibition; inhibition, % at 5 µM; P33261; 21% of 96,000 active; AID 778; CYP2C19 Supersomes, luciferin-H EGE luminescence, 30 min;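 active = CYP2C19 inhibition above a set limit at 5 µM in the primary screen, cut at about 50% in these data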;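 also: plate controls were negative control wells for no effect and 2.5 mM tranylcypromine positive control for full effect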
CYP2C19 act = increases human CYP2C19 enzyme activity. P33261. recombinant CYP2C19, luciferin-H EGE luminescence; hits give high values; 0 = fully inhibited enzyme, 1 = untreated enzyme. activation factor at 5 µM. 96,000 tested, under 10 active. AID 1025;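 active = activation factor of at least 2 at 5 µM in the primary screen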;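 also: 0 = wells with 2.5 mM tranylcypromine and 1 = vehicle-only wells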
PostGolgi yeast = growth inhibition of a yeast mutant, post-Golgi transport screen; post-Golgi transport phenotypic cell assay; inhibition, % at 10 µM; 0.9% of 98,000 active; AID 739;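 also: yeast cells grown in 1536-well plates; yeast grown about 18 h at 30C before absorbance read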
CYP2C9 activ = activators of human CYP2C9; activation factor at 5 µM; 1.4% of 96,000 active; recombinant CYP2C9, luciferin-H conversion, luminescence; hits give high values; factor 1 = untreated enzyme, 0 = blocked; P11712;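 active = activation factor of 2 or more for CYP2C9 at a 5 µM dose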;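 also: 0 = sulfaphenazole-blocked wells and 1 = vehicle-only wells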
Target sequence (P11712 whole entry, looked up): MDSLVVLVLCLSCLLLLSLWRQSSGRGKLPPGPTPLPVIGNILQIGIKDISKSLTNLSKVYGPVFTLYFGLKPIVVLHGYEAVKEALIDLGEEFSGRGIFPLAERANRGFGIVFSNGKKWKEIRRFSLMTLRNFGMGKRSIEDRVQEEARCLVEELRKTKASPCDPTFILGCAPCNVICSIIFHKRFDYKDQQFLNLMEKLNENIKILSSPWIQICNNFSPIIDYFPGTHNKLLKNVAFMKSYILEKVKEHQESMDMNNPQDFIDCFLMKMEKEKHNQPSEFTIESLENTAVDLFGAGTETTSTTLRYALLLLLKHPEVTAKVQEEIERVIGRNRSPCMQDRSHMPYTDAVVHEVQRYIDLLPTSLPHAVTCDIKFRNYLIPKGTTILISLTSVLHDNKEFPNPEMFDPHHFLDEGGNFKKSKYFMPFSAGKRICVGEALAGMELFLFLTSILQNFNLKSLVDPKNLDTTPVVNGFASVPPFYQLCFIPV
CYP2C9 inhib = blocks human cytochrome P450 2C9; inhibition, % at 5 µM; 20% of 96,000 active; P11712; CYP2C9 Supersomes, luciferin-H conversion, luminescence;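 active = blocking of liver enzyme CYP2C9 beyond about 50% at 5 µM, limit read from the data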
Active calls of the source: *; . = no result given. Only some compounds are listed: those with a hit (about 32% of all), similar ones and a draw of the others. Rule as the data show it, unless noted: active = inhibition above about 30%; inactive = the rest.

SMILES	PostGolgi ctrl	CYP2C19 inhib	CYP2C19 act	PostGolgi yeast	CYP2C9 activ	CYP2C9 inhib
O=C(O)c1c2c(nc3ccc(S(=O)(=O)N4CCC(C(=O)NC5CCCC5)CC4)cc13)CCCCC2	10	22	0.8	-2	0.5	52*
Clc1cccc(Cl)c1Cn1cnc2c(NCc3ccco3)ncnc21	12	-7	1.1	0	0.9	14
Cn1cc(Cl)c(C(=O)OCC(=O)Nc2ccccc2)n1	1	83*	0.2	-4	0.8	22
O=C(Nc1nnc(C2CC2)o1)c1ccc(S(=O)(=O)N2CCCc3ccccc32)cc1	3	6	0.9	33*	0.1	95*
CCCCNC(=O)CN(C1CCCCC1)S(C)(=O)=O	12	31	0.7	-10	0.3	74*
CCC(=O)Nc1nc2cc(OC)ccc2s1	3	5	1	15	0.8	16
COc1cccc(Oc2cnc(N)nc2-c2ccc(OC)cc2O)c1	6	76*	0.2	-1	0.2	79*
OCCNc1nc(-c2cccnc2)nc2ccccc12	13	15	0.9	1	0.9	8
Cc1ccc2c(c1)cc(CN(CCc1ccccc1)C(=O)N1CCOCC1)c1nnnn12	8	53*	0.5	3	0.4	64*
CCCCNC(=O)c1cc2c(=O)n3cccc(C)c3nc2n1C	.	3	1	.	1.4	-44
Cc1ccc2nc(SCC(=O)Nc3c(C)n(C)n(-c4ccccc4)c3=O)[nH]c2c1	2	-8	1.1	0	0.9	6
CCOc1ccccc1Oc1coc2cc(O)ccc2c1=O	11	30	0.7	2	3.1*	-211
O=C1CSC(c2nn(-c3ccccc3)cc2-c2cc3ccccc3oc2=O)N1Cc1ccco1 (stereo unspecified)	14	55*	0.4	14	0.2	84*
O=S(=O)(Nc1ncccn1)c1ccc(Nc2ncnc3ccccc23)cc1	0	32	0.7	3	1.1	-9
Cc1ccc(NC(=O)c2cccc3c2C(=O)N(C2CCCCC2)C3)cc1	44*	8	0.9	10	0.7	26
Cc1ccc(S(=O)(=O)NC(=O)NCCCCNC(=O)NS(=O)(=O)c2ccc(C)cc2)cc1	13	-8	1.1	9	0.9	12
COc1ccc(Cc2nnc(NC(=O)c3cccc([N+](=O)[O-])c3C)s2)cc1	5	-15	1.1	1	1.1	-14
O=C1C2ON(c3ccc(Cl)cc3)C(c3ccco3)C2C(=O)N1c1ccccc1 (stereo unspecified)	6	93*	0.1	-3	0.4	58*
CCN1CCN(C(=S)c2ccc(SC)cc2)CC1	5	22	0.8	7	1	0
CCc1ccc2[nH]c(=O)c(CN(CCCN3CCOCC3)C(=O)Nc3ccc(Cl)cc3)cc2c1	25	39	0.6	4	0.6	38
COc1ccccc1COC(=O)Nc1c(C)nn(C)c1Cl	3	34	0.7	5	1.3	-29
COCCOCC(O)CN1CCN(c2ccc(C)cc2)CC1 (stereo unspecified)	6	8	0.9	0	1	3
CC(C)N(Cc1nc2ccccc2[nH]1)C(C)C	3	1	1	4	0.9	6
COc1cc(NS(C)(=O)=O)c(OC)cc1NC(=O)c1ccccc1	8	-9	1.1	2	2.5*	-145
CCOc1ccc(NS(=O)(=O)c2cc(Cl)ccc2OC)cc1	5	43	0.6	2	0.1	91*
SMILES	PostGolgi ctrl	CYP2C19 inhib	CYP2C19 act	PostGolgi yeast	CYP2C9 activ	CYP2C9 inhib
CN1CC2CCCC3(C1)C(=O)NC1(CCCCC1)N=C23 (stereo unspecified)	5	1	1	10	1.1	-14
Cc1ccccc1NS(=O)(=O)c1cc(C(=O)NCCSC2CCCCC2)ccc1C	20	42	0.6	4	0.4	63*
Cn1c(=O)cc(SCC(=O)NCC2COc3ccccc3O2)c2ccccc21 (stereo unspecified)	-8	21	0.8	16	1.1	-9
C=C(C)COc1ccc(-c2nc(N)ncc2-c2ccc(OC)cc2)c(O)c1	72*	36	0.6	5	0.5	52*
c1ccc(Cn2nnnc2C(c2ccccn2)N2CCN(c3ccccc3)CC2)cc1 (stereo unspecified)	11	61*	0.4	5	0.5	46
O=C(Nc1ccc(F)cc1)c1cccnc1N1CCCCC1	17	75*	0.2	-3	0.4	62*
Cc1sc2ncn(CCn3cnc4sc(C)c(C)c4c3=O)c(=O)c2c1C	20	86*	0.1	7	0.3	74*
Cc1ccc(NS(=O)(=O)c2ccc(CCC(=O)NCCO)cc2)cc1	9	58*	0.4	1	0.1	85*
CCOC(=O)c1ccccc1NC1c2ccccc2C(=O)N1c1cc(C)ccn1 (stereo unspecified)	55*	96*	0	2	0.2	83*
Cc1cc(C)c(S(=O)(=O)NCCC2CCCN2C)c(C)c1 (stereo unspecified)	3	2	1	-1	1.1	-13
CCOc1ccccc1NC1c2ccccc2C(=O)N1c1cccnc1 (stereo unspecified)	10	52*	0.5	4	0.9	5
O=C1NN(c2ccccc2)C(=O)C2C3C=CC(C4CC34)C12 (stereo unspecified)	1	-2	1	11	1.2	-20
CCOC(=O)C1=NN(C(=O)Nc2ccc(OC)cc2)C2C(=O)N(c3cccc(C(F)(F)F)c3)C(=O)C12 (stereo unspecified)	11	6	0.9	2	1.1	-6
CCCCCCCCNC(=O)C(CCC(=O)OCc1ccccc1)NC(C)=O (stereo unspecified)	1	75*	0.3	-7	0.9	7
O=C(NCc1cccnc1)c1cccc(F)c1	8	44	0.6	-7	1.1	-5
CO/N=C(\Cn1ncc(NC2CCCCC2)c(Br)c1=O)c1ccc(Cl)cc1	76*	7	0.9	23	0.5	54*
CCCOc1ccc([N+](=O)[O-])cc1C1NC(=S)NC(c2ccccc2)=C1C(=O)OCC (stereo unspecified)	25	20	0.8	3	0.3	67*
O=C(O)c1ccccc1N/N=C\c1ccnc2ccccc12	31*	-10	1.1	-10	1	4
CC(=O)OCCN(CCOC(C)=O)c1c(C)[nH]c(=O)[nH]c1=O	11	-3	1	-8	0.9	8
CN(CCOC(=O)C1c2ccccc2Oc2ccccc21)C(C)(C)C	5	40	0.6	-12	0.9	8
Cc1cc(SCC(=O)N/N=C/c2ccc(O)c(O)c2)c(C)cc1Br	0	14	0.9	-1	0.7	26
Clc1ccc(C2CC(c3ccccc3)Nc3ncnn32)cc1 (stereo unspecified)	9	75*	0.2	1	0.7	32
COc1cc(CNCc2ccncc2)cc(Br)c1OCc1ccccc1F	13	86*	0.1	8	0.1	91*
CC(=O)N1CCN(c2nc(-c3ccco3)c3c(c2C#N)CC(C)(C)SC3)CC1	26	47	0.5	-4	0.2	78*
